# Data as given in PubChem BioAssay AID488890 (Southern Research Specialized Biocontainment Screening …, 2010).
# About 1,300 (0.41%) of roughly 320,000 compounds were called active. Another 3% or so got no clear call; they are omitted. How the calls were made is not given here. The list is a sample of the results. Results with a measured potency or affinity are listed apart.
# Experiment: growth inhibition of non-replicating M. tuberculosis (AID 488890);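 further: plate controls were DMSO cells for no effect and high antibiotic wells for full effect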
# Settings: Mycobacterium tuberculosis non-replicating, at 25 µM, stronger effect = higher value
row,Compound,inhibition [%]
1,CNS(=O)(=O)c1cccc(C(=O)OCC(=O)N2c3ccccc3CC2C)c1 (stereo unspecified),-1.88
2,Fc1ccc(-c2n[nH]c(=S)c3ccccc23)cc1,15.8
3,CCOc1ccc(NC(=O)Nc2ccc3c(c2)CCC3)cc1,-9.82
4,Cc1cc(F)ccc1Oc1cc(NN2CCCCC2)c([N+](=O)[O-])cc1[N+](=O)[O-],8.26
5,CC(Oc1ccc(S(=O)(=O)N2CCCC2)cc1[N+](=O)[O-])C(=O)NC1(C#N)CCCCC1 (stereo unspecified),9.55
6,COc1cccc(CNC(=O)C2CCN(c3cnccn3)CC2)c1,-3.9
7,O=C1NC(=O)N(CCc2ccc(F)cc2)C(=O)/C1=C/c1ccco1,22.4
8,O=C1NC(=O)N(CCc2ccc(F)cc2)C(=O)/C1=C/c1cccs1,2.97
9,O=C(c1ccccc1NS(=O)(=O)c1cccs1)N1CCOCC1,6.22
10,Cc1cc(OCC(=O)Nc2ncn[nH]2)ccc1Cl,30.6
11,Cc1cccc(OCC(=O)Nc2nonc2NC(=O)COc2cccc(C)c2)c1,48
12,CCCn1nnc(NC(=O)COc2ccccc2Cl)n1,67.3
13,CCCCn1nnc(NC(=O)COc2cc(C)ccc2C(C)C)n1,64
14,Cc1cccc(N2CC(C(=O)Nc3ccc4c(c3)OCCO4)CC2=O)c1C (stereo unspecified),-5.78
15,CCc1cc2c(=O)c(-c3nc(C)cs3)coc2cc1O,13.5
16,COCCNC(=O)C1CCC(=O)N1S(=O)(=O)c1ccc(C)cc1 (stereo unspecified),1.96
17,Cc1[nH]n(-c2ccccc2)c(=O)c1C=Nc1cccc(F)c1,5.36
18,Cc1[nH]n(-c2ccccc2)c(=O)c1C=Nc1cccc2cccnc12,33.6
19,O=C(Cc1ccccc1F)N1CCN(CC(=O)N2CCCC2)CC1,8.24
20,CCOC(=O)CSc1nnc(CCc2nc3ccccc3[nH]2)n1C,-4.77
21,COc1ccc2occ(C(=O)c3ccccc3)c2c1,3.51
22,Cc1ccc(C(=O)c2coc3ccc(OCC(=O)O)cc23)cc1,-4.9
23,CNC(=S)NNC(=O)c1cn(C)nc1C,-3

row,Compound,inhibition [%]
1,CCn1ccc(C(=O)NCCCN2CCCC2=O)n1,5.42
2,Cc1c([N+](=O)[O-])c([N+](=O)[O-])nn1CC(=O)N1CCOCC1,1.03
3,O=C(O)C1C2C=CC(CC2)C1C(=O)O (stereo unspecified),1.2
4,O=C(C[C@@H]1C/C=C\CCCC(=O)OC[C@@H]2CCCN2C1=O)N[C@@H](CO)Cc1ccccc1,0.26
5,CS(=O)(=O)c1ccccc1-c1nnc(NC(=O)c2ccc(S(=O)(=O)N3CCCC3)cc2)o1,-2
6,CS(=O)(=O)c1ccccc1-c1nnc(NC(=O)c2ccco2)o1,38.6
7,Cc1ccc(O)c(NC(=O)c2ccco2)c1,15.1
8,Cc1ccc(NC(=O)c2ccco2)cc1C,60.8
9,Cc1ccc(C)c(-c2nnc(NC(=O)CCS(=O)(=O)c3ccc(F)cc3)o2)c1,41.4
10,O=C(Nc1nnc(-c2ccco2)o1)c1ccc(S(=O)(=O)N2CCCC2)cc1,25.6
11,CS(=O)(=O)c1ccc(-c2nnc(NC(=O)c3ccco3)o2)cc1,43.1
12,Cc1ccc2nsnc2c1NC(=O)c1ccc([N+](=O)[O-])o1,75.4
13,Cc1nc(-c2ccc(NC(=O)C(C)(C)C)cc2)c(-c2ccccc2)o1,-0.61
14,Nc1cccc(C(=O)OCC(=O)NC2CCCc3ccccc32)c1 (stereo unspecified),6.1
15,O=C1c2ccccc2C(=O)N1CCOc1cccc(Br)c1,53.6
16,CCCCCC(=O)N/N=C(\C)c1ccc(NC(=O)c2ccco2)cc1,10.3
17,CCNC(=O)C(=O)Nc1ccc(OC)c(Cl)c1,-0.29
18,COc1ccc(Cc2nc3ccc(C(=O)N4C[C@@H](C)O[C@@H](C)C4)cc3o2)cc1OC,17.8
19,c1ccc(-c2nn3c(C4CCCCC4)nnc3s2)nc1,9
20,Cc1nc(N2CCN(Cc3ccccc3)CC2)nc2c1C(=O)CC(c1ccco1)C2 (stereo unspecified),3.19
21,COc1cccc(-c2cccc(NC(=O)C3CCN(Cc4cccc(C)n4)CC3)c2)c1,5.93
22,CCc1ccc(NC(=S)N2CCN(C)CC2)cc1,-4.9
23,COc1ccc([N+](=O)[O-])cc1NC(=O)CCCOc1ccccc1,12.4

row,Compound,inhibition [%]
1,Cc1ccc(C(=O)Nc2ccc(Oc3cccc(C(F)(F)F)c3)nc2)cc1,-15.4
2,COc1cc(-c2nnc(NC(=O)c3ccco3)o2)cc(OC)c1OC,12.9
3,Cc1ccc(-c2nnc(-c3ccc(NC(=O)c4ccco4)cc3)o2)cc1,-12.3
4,COc1ccc(CN2C(=O)c3ccccc3C2OC)cc1 (stereo unspecified),43.5
5,COc1ccc(CCNC(=O)c2nc(-c3cccs3)no2)cc1OC,62.8
6,O=C(NCc1ccccc1)c1nc(-c2cccs2)no1,15.8
7,CC(=O)c1ccccc1Oc1cc(NN2CCCCC2)c([N+](=O)[O-])cc1[N+](=O)[O-],30.5
8,Cc1ccc(S(=O)(=O)N2CCCC2C(=O)NC2CCCCC2)cc1 (stereo unspecified),13.2
9,Nc1ccc2oc3ccccc3c2c1,68.5
10,Nc1ccc(C#Cc2ccc3c(=O)c4ccccc4oc3c2)cc1,11.2
11,Cc1sc(NC(=O)c2oc3ccccc3c2C)c(C#N)c1C,0.16
12,NS(=O)(=O)c1ccc(CCNCc2cc(Br)ccc2OCc2ccccc2)cc1,36
13,CCOc1ccc(N(C(=O)c2ccc(S(=O)(=O)N3CCCC3)cc2)C2C=CS(=O)(=O)C2)cc1 (stereo unspecified),2.41
14,CCN(CCn1cccn1)Cc1cn[nH]c1-c1ccc(-c2ccccc2)cc1,23
15,CCCC(=O)NC1C2CC3CC(C2)CC1C3 (stereo unspecified),66.5
16,O=C(CNCc1ccccc1)NC1C2CC3CC(C2)CC1C3 (stereo unspecified),7.24
17,Cc1ccc(S(=O)(=O)N2CCC(C(=O)NC3CC(C)(C)NC(C)(C)C3)CC2)cc1,-9.46
18,O=C(CC1SC(N2CCCCC2)=NC1=O)Nc1cccc(C(=O)O)c1 (stereo unspecified),-10.1
19,CC(=O)OCCNc1cc(SC(C)C)c2nonc2c1[N+](=O)[O-],65.7
20,COC(=O)CCSc1cc(NCCOC(C)=O)c([N+](=O)[O-])c2nonc12,72.4
21,Cn1ccnc1Sc1cc(NCCCO)c([N+](=O)[O-])c2nonc12,77.2
22,CCCSc1cc(NCCOC(C)=O)c([N+](=O)[O-])c2nonc12,74.5
23,CC(=O)OCCCNc1cc(Sc2nc3ccccc3s2)c2nonc2c1[N+](=O)[O-],7.19

row,Compound,inhibition [%]
1,O=[N+]([O-])c1c(NCCCO)cc(SCc2ccco2)c2nonc12,70.1
2,Cc1cc2c(C)c(C)c(=O)[nH]c2cc1N,6.16
3,Cc1occc1C(=O)NNC(=O)NC12CC3CC(CC(C3)C1)C2,1.27
4,O=C(NCc1ccccn1)c1cccc(S(=O)(=O)N2CCCCC2)c1,-1.8
5,COc1ccc(C(=O)NNC(=O)CCC(=O)NNC(=O)c2ccc(OC)cc2)cc1,8.31
6,CCNc1nc(NCC)n2c(SCc3nc4ccccc4c(=O)[nH]3)nnc2n1,48.6
7,Cn1c(=O)c(Oc2cc(Cl)cc(Cl)c2)nc2ccccc21,5.56
8,Cc1ccc(N)cc1NC(=O)CN1CCOCC1,6.66
9,CCOCCCNC(=O)C1CC(=O)N(C2CCCC2)C1 (stereo unspecified),-5.49
10,CSc1ncccc1C(=O)OCC(=O)N1CCCC1,39.6
11,COc1cccc(C(=O)COC(=O)c2ccc(NC(C)=O)cc2)c1,61.7
12,CCN(CC)S(=O)(=O)c1cc(C(=O)N=c2sccn2C)ccc1OC,20.4
13,O=[N+]([O-])c1cc(CN2CCCC2)c2cccnc2c1O,-4.52
14,O=C(Oc1c(Cl)cc(Cl)c2cccnc12)N1CCOCC1,2.11
15,OCCN1CCN(Cc2cc(Cl)c3cccnc3c2O)CC1,66
16,CN1CCN(Cc2cc(Cl)c3cccnc3c2OC(=O)c2cccs2)CC1,51
17,CCOC(=O)N1CCN(Cc2ccc(O)c3ncccc23)CC1,56.8
18,CCOC(=O)N1CCN(Cc2ccccc2Cl)CC1,10.7
19,COCCCNC(=O)c1ccc2c(c1)ncn2-c1ccc(C)cc1C,5.06
20,Cc1ccc(NC(=O)CN2C(=O)NC3(CCCC3)C2=O)nc1,-25.1
21,COc1ccccc1OCC(=O)/C=C1/N(C)c2ccccc2C1(C)C,17.5
22,NS(=O)(=O)c1ccc(CCNC(=O)C2COc3ccccc3O2)cc1 (stereo unspecified),7.64
23,COc1ccc(CCN2C(=O)CC(N3CCN(S(=O)(=O)c4ccccc4)CC3)C2=O)cc1OC (stereo unspecified),13.8

row,Compound,inhibition [%]
1,CCC(C)[C@H](NC(=O)c1cc2cc(Cl)ccc2n1C)C(=O)N1CCC(C(=O)O)CC1 (stereo partly specified),0.12
2,COc1cccc(CNC(=O)CN2CCC(c3nc4ccc(C)cc4[nH]3)CC2)c1,6.15
3,FC(F)(F)c1cccc(CON=C2CCN(c3ncc(C(F)(F)F)cc3Cl)CC2)c1,-8.15
4,O=C(Nc1cc(Cl)ccc1Cl)c1ccc(OC(=O)c2ccco2)cc1,49.5
5,O=C(Nc1cc(Cl)ccc1Cl)c1ccco1,-1.55
6,CN(Cc1ccc2c(c1)OCCO2)C(=O)CSc1ncnc2sccc12,25.8
7,CCCc1cc(=O)[nH]c(SCC(=O)c2cc(C)n(CC(F)(F)F)c2C)n1,6.27
8,COc1cccc(-n2ccnc2SCC(=O)Nc2ccccc2)c1,2.78
9,CC(C)(C)c1ccc2c(c1)OC(C(=O)N/N=C\c1ccncc1)CO2 (stereo unspecified),10.4
10,CC(C)(C)c1ccc2c(c1)OC(C(=O)N/N=C/c1ccc([N+](=O)[O-])o1)CO2 (stereo unspecified),77.1
11,O=C(N/N=C/c1c[nH]c2ccccc12)C1COc2ccccc2O1 (stereo unspecified),26.6
12,Cn1cccc1/C=N\NC(=O)C1COc2ccc(C(C)(C)C)cc2O1 (stereo unspecified),78.1
13,C/C(=N\NC(=O)C1COc2ccccc2O1)c1ccc(Cl)s1 (stereo unspecified),76
14,O=C(N/N=C\c1ccc(O)c([N+](=O)[O-])c1)C1COc2ccccc2O1 (stereo unspecified),57
15,O=C(N/N=C/c1cccc([N+](=O)[O-])c1)C1COc2ccccc2O1 (stereo unspecified),29.6
16,O=C(N/N=C\c1ccc(-c2ccc([N+](=O)[O-])cc2)o1)C1COc2ccccc2O1 (stereo unspecified),42.2
17,CC(C)CNS(=O)(=O)c1ccccc1C(=O)N1CCCCC1,8.8
18,C/C(=C\c1ccccc1)C(=O)N1CCN(c2cccc(C(F)(F)F)c2)CC1,22.2
19,COc1ccc(N2CC(C)Cn3c2nc2c3c(=O)n(Cc3ccc(C)cc3)c(=O)n2C)c(OC)c1 (stereo unspecified),17.9
